High-throughput results deposited in PubChem by The Scripps Research Institute Molecular Screening Center.
ADAM17 inh – inhibitors of human ADAM17. P78536. recombinant ADAM17, EDANS/DABCYL FRET peptide cleavage. inhibition, % at 6.95 µM. actives 0.83% (n = 370,000). AID 720648;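 active = inhibition above the mean of compounds lying between control limits plus 3 SD, set per campaign, cut at about 8.5% in these data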;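 also: 0% = DMSO-only wells as the low control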
sPLA2-III inh – Inhibits HGIII-sPLA2 liposome hydrolysis, primary screen | Q9NZ20 | QFRET BODIPY PC-A2 liposome hydrolysis, fluorescence | inhibition, % at 12.2 µM | actives 0.56% (n = 370,000);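 active = inhibition above mean plus 3 SD of compounds lying within the high and low control bounds, cut at about 19% in these data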;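 also: 0% = median of test compound wells and 100% = no enzyme DMSO wells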
Target sequence (Q9NZ20 whole entry, looked up): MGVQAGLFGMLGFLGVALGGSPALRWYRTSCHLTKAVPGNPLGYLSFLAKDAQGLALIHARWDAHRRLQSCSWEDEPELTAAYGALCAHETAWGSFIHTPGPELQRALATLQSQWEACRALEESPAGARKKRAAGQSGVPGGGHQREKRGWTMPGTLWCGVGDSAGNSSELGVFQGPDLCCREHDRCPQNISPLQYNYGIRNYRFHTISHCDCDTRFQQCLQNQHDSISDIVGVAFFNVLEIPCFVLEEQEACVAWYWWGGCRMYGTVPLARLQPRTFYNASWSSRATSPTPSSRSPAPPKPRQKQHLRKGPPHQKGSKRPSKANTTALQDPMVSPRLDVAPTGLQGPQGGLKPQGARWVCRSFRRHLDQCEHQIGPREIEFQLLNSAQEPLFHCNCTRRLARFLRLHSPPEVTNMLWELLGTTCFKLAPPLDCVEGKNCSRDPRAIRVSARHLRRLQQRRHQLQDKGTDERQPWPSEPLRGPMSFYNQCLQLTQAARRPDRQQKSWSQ
PLCg1 inh – inhibitors of human phospholipase C gamma1. P19174. actives 0.84% (n = 370,000). purified PLC-gamma1, fluorogenic substrate, fluorescence. inhibition, % at 12.2 µM; in the data active = inhibition above about 9.5%
PLCb3 inh – PLC-beta3 (human) inhibition, primary screen; Purified PLC-beta3, fluorogenic substrate, fluorescence; inhibition, % at 12.2 µM; actives 0.18% (n = 370,000); in the data active = inhibition above about 11%;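 also: 0% = median of compound wells on plate and 100% = full blocker control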
proKLK7 act – activators of human kallikrein-7 zymogen; activation, % at 7 µM; purified proKLK7, EDANS-DABCYL substrate fluorescence; 100% is mature enzyme control, 0% vehicle; actives 0.9% (n = 370,000);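 active = activation above the mean of all tested compounds plus 3 SD, computed per campaign excluding outliers beyond control limits, cut at about 13% in these data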
ADAM10 inh – ADAM10 inhibition, QFRET primary screen | O14672 | recombinant ADAM10, EDANS/DABCYL FRET peptide cleavage, 3 h | inhibition, % at 7 µM | actives 0.62% (n = 370,000);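 active = inhibition above a per-campaign cutoff equal to the mean of compounds falling between control-based bounds plus 3 SD, cut at about 20% in these data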;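 also: 0% = DMSO wells while the 100% control is not disclosed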
ADAM10 confirm – confirmation of inhibitors of human ADAM10; inhibition, % at 6.95 µM; shares compounds with ADAM10 inh; actives 1% (n = 2,100); ADAM10 QFRET peptide cleavage, EDANS fluorescence;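 active = inhibition above about 20% chosen separately for each screening run, limit read from the data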;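 also: 0% = DMSO wells and 100% = marimastat wells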
ADAM17 counter – inhibits human ADAM17 in ADAM10 exosite counter-screen | shares compounds with ADAM10 inh | ADAM17 QFRET peptide cleavage, EDANS fluorescence | inhibition, % at 6.95 µM | actives 0.5% (n = 2,100) | AID 743214;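 active = mean triplicate inhibition above the solvent-only control wells' mean plus 3 SD, cut at about 12% in these data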;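 also: 0% = DMSO wells and 100% = marimastat wells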
ADAM10 counter – inhibits human ADAM10 in ADAM17 exosite counter-screen | recombinant ADAM10, EDANS/DABCYL FRET peptide cleavage, 3 h | shares compounds with ADAM17 inh | inhibition, % at 6.95 µM | actives 47% (n = 2,900);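 active = mean inhibition over the triplicate runs exceeds the activity threshold set in the earlier primary screen, cut at about 20% in these data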;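 also: 0% = DMSO wells and 100% = marimastat wells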
ADAM17 confirm – human ADAM17 inhibition, confirmation; recombinant ADAM17, EDANS/DABCYL QFRET peptide cleavage; actives 65% (n = 2,900); inhibition, % at 6.95 µM; shares compounds with ADAM17 inh;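 active = mean inhibition across replicates above the hit cutoff set in the primary screen, cut at about 8.5% in these data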;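 also: 0% = DMSO wells and 100% = marimastat wells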
The depositor's hits bear a star. Most compounds without a hit are left out; they make up all but 3.4% or so of the library.

Results for Cc1ccc(Nc2nnc(SCC(=O)Nc3cccc(S(=O)(=O)N4CCCCC4)c3)s2)cc1 ?
ADAM17 inh: 11*; sPLA2-III inh: -31; PLCg1 inh: 4; PLCb3 inh: 0; proKLK7 act: 0; ADAM10 inh: 27*; ADAM10 confirm: 9; ADAM17 counter: 3; ADAM10 counter: 30*; ADAM17 confirm: 17*

What do the screens show for `COc1ccc(CNC(=O)CN(Cc2ccc(Cl)cc2)S(=O)(=O)c2ccccc2)cc1`?
ADAM17 inh: 18*; sPLA2-III inh: -15; PLCg1 inh: 9; PLCb3 inh: 7; proKLK7 act: 0; ADAM10 inh: 24*; ADAM10 confirm: 1; ADAM17 counter: 0; ADAM10 counter: 19; ADAM17 confirm: 14*

How did COc1ccc(S(=O)(=O)N2CCC(C(=O)NC3CCCCC3C)CC2)cc1 (stereo unspecified) do in these assays?
ADAM17 inh: 1; sPLA2-III inh: 1; PLCg1 inh: 0; PLCb3 inh: -3; proKLK7 act: 0; ADAM10 inh: 6

How did Cc1csc(SCC(=O)Nc2nc(-c3ccccc3)cs2)n1 do in these assays?
ADAM17 inh: 12*; sPLA2-III inh: -22; PLCg1 inh: -2; PLCb3 inh: 4; proKLK7 act: 2; ADAM10 inh: 22*; ADAM10 confirm: 0; ADAM17 counter: 1; ADAM10 counter: 19; ADAM17 confirm: 14*

What do the screens show for `COc1ccc(S(=O)(=O)N(CC(=O)Nc2ccc(S(=O)(=O)N3CCOCC3)cc2)Cc2ccc(F)cc2)cc1`?
ADAM17 inh: 9.4*; sPLA2-III inh: -40; PLCg1 inh: 8; PLCb3 inh: 6; proKLK7 act: -1; ADAM10 inh: 32*; ADAM10 confirm: 7; ADAM17 counter: 2; ADAM10 counter: 41*; ADAM17 confirm: 16*

Results for C=CC[C@@H](CC(=O)N[C@@H](CO)Cc1ccccc1)C(=O)N[C@H](COC(=O)[C@@H](CC=C)CC(=O)OC(C)(C)C)Cc1c[nH]c2ccccc12 ?
ADAM17 inh: 8.7*; sPLA2-III inh: -101; PLCg1 inh: 3; PLCb3 inh: 3; proKLK7 act: 1; ADAM10 inh: 26*; ADAM10 confirm: 4; ADAM17 counter: 0; ADAM10 counter: 39*; ADAM17 confirm: 18*

Results for COc1ccc(NC(=O)c2ccc3c(=O)n(-c4ccc(OC)cc4OC)c(=S)[nH]c3c2)cc1 ?
ADAM17 inh: 9.1*; sPLA2-III inh: 3; PLCg1 inh: 2; PLCb3 inh: -4; proKLK7 act: 0; ADAM10 inh: 24*; ADAM10 confirm: 4; ADAM17 counter: 1; ADAM10 counter: 18; ADAM17 confirm: 4

What do the screens show for `C[C@@H]1ON(C)[C@H]2C[C@H]3c4cc(-c5cccc(Cl)c5)ccc4CCN3C[C@@H]12`?
ADAM17 inh: -5; sPLA2-III inh: 0; PLCg1 inh: -6; PLCb3 inh: -11; proKLK7 act: 1; ADAM10 inh: -11

How did CC(=O)c1cccc(NC(=O)C(OC(=O)c2ccccc2NS(=O)(=O)c2cccs2)c2ccccc2)c1 (stereo unspecified) do in these assays?
ADAM17 inh: 10*; sPLA2-III inh: -39; PLCg1 inh: -22; PLCb3 inh: -26; proKLK7 act: -2; ADAM10 inh: 21*; ADAM10 confirm: 13; ADAM17 counter: 5; ADAM10 counter: 12; ADAM17 confirm: 18*
